Results as given in PubChem BioAssay (NCI).
“And” between values parts separate entries of the source, which are not always exact repeats. Equal values may be shown once. The panel holds about 83,000 compounds, 20% with a hit somewhere; the sample as a whole holds those more often.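 The endpoint reported here, percent growth, reads 100 for growth as untreated, 0 for no net growth and -100 for all cells dead.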 Unmarked numbers belong to inactive results. The source made the active and inactive calls. Rule for the calls: active = growth percent below 10; inactive = the rest.

Tested on: MDA-MB-468 breast
Assay: NCI-60 one-dose screen, 48 h (100 = growth as untreated, 0 = no growth, -100 = all killed)
Settings: 10 µM unless noted

| Structure (SMILES) | growth |
| --- | --- |
| C=CCOc1ccc2c(c1)CC[C@@H]1[C@@H]2CC[C@]2(C)C(=O)/C(=N/O)C[C@@H]12 | 60.8% |
| CC(CCc1ccc(Cl)c(Cl)c1)NCc1ccc(C(C)(C)C)cc1 (stereo not given) | 30.8% |
| Oc1ccc(-c2nc(-c3ccc4oc5ccc(-c6[nH]c(-c7ccc(O)cc7)nc6-c6ccccc6)cc5c4c3)c(-c3ccccc3)[nH]2)cc1 | 6.14% (active) |
| O=C1c2c(c3c4cc(Br)ccc4[nH]c3c3ccc4ccccc4c23)C(=O)N1CCN1CCNCC1 | 79.6% |
| O=C(CN(C(=O)Cn1c(=O)n2nnnc2c2ccccc21)c1ccccc1C(F)(F)F)Nc1ccc(C(F)(F)F)cc1 | 108% |
| Cc1c(C(=O)C(SC(=S)N2CCOCC2)SC(=S)N2CCOCC2)nnn1-c1ccc([N+](=O)[O-])cc1 | 92.7% |
| Cn1cnc(-c2cc3nccc(Oc4ccc(NC(=S)NC(=O)Cc5ccccc5)cc4F)c3s2)c1 | 103% |
| Cc1[nH]n(C(N)=S)c(=O)c1N=Nc1ccc(F)c(Cl)c1 | 154% |
| Cc1ccc(/C=C2\SC(=S)N(c3ccc(F)cc3)C2=O)o1 | 69.6% |
| C=C1C(=O)O[C@@H]2C[C@@H](C)CCC(=O)[C@](C)(OC(C)=O)C[C@H](OC(=O)/C(C)=C\C)[C@@H]12 | 32.7% |
| Cn1ccnc1C(=O)/C=C/c1ccc(C(=O)Nc2nc3ccccc3[nH]2)cc1 | -3.55% (active) |
| CCCCCCCCCCCCCCCCCCOc1ccccc1N | 101% |
| CC/C(=C(/c1ccc(OCCN(C)C)cc1)c1ccc(OC(=O)CCCCC(=O)c2c(C)[nH]c(/C=C3\N=C(c4ccc[nH]4)C=C3OC)c2C)cc1)c1ccccc1 | 47.5% |
| O=C1c2ccc3c4ccc5c6c(ccc(c7ccc(c2c37)C(=O)N1CCC[P+](c1ccccc1)(c1ccccc1)c1ccccc1)c64)C(=O)N(CCC[P+](c1ccccc1)(c1ccccc1)c1ccccc1)C5=O | -2.38% (active) |
| COc1cc(-c2nn(-c3ccc(C)cc3)cc2C(=O)O)ccc1O | 121% |
| CNC(=O)c1cc(Oc2cccc3nc(NC(=O)Nc4cc(C(F)(F)F)ccc4Cl)ccc23)ccn1 | 111% |
| Cc1ccc(NC(=O)c2sc3nc4c(cc3c2N)C(=O)CCC4)cc1C | 50.7% |
| CC1=C([Se]CC(OC(=O)[C@@H](CSSC(C)(C)C)NC(=O)C(C)(C)C)C(=O)NCCCCCC(=O)OCc2ccccc2)C(=O)c2ccccc2C1=O (stereo not given in full) | -21.9% (active) |

| Structure (SMILES) | growth |
| --- | --- |
| COc1cccc(C(=O)NCCNc2cc(-c3cn(-c4ccccc4)nc3-c3cccc(OC)c3)ccn2)c1 | 48.9% |
| N#Cc1c(-c2cccc(F)c2)cc(-c2cccnc2)[nH]c1=O | 106% |
| NCCCCCCNc1cc(-c2cccc(OC(F)(F)F)c2)nc2ccc(N3CCCC3)cc12 | -87.9% (active) |
| COc1ccc(/C=C/c2ccc3ccccc3n2)c(OC)c1 | 18.3% |
| COc1ccc2c(c1)c(-c1nc(-c3c[nH]c4ncccc34)cs1)cn2CCNC(=O)OC(C)(C)C | 20% |
| O=C(Nc1cnc(C(F)(F)F)cn1)c1cc(Cl)ccc1O | -0.82% (active) |
| Nc1nc(N)c2c(n1)NC(c1ccc(C(F)(F)F)cc1)CC(c1ccc(Nc3nc(NCCO)nc(N4CCOCC4)n3)cc1)=N2 (stereo not given) | 68.3% |
| CCC(=O)c1c(C)[nH]c(C)c1C | 54.4% |
| Cc1ccc(/C=C/c2c(C(=O)/C=C/c3ccc(Cl)cc3)c(C)nc3ccccc23)cc1 | -23.3% (active) |
| CCCCCCCCCCC(C)Br (stereo not given) | 111% |
| Cc1nonc1-c1ccc2c(c1)OCO2 | 111% and 93.8% |
| CC(=O)OC[C@H]1OC(Sc2sc(C(=O)c3ccc(Br)cc3)c(N)c2-c2nc3ccccc3s2)[C@H](OC(C)=O)[C@@H](OC(C)=O)[C@@H]1OC(C)=O (stereo not given in full) | 71.5% |
| N#CC1=C(N)Oc2ccc3ccccc3c2C1c1ccccc1Cl (stereo not given) | 31.1% |
| COCCCNc1nc(NC(=O)c2cc(OC)cc(OC)c2)cc(-c2cccnc2)n1 | 94.8% |
| Oc1ccc(C(c2ccc(O)cc2)c2ccc(Cl)cn2)cc1 | -30.9% (active) |
| CC(C)C(=O)Nc1nc2c(s1)CCCc1ccn(S(=O)(=O)c3ccccc3)c1-2 | 95.3% |
| Oc1ccc([S+](c2ccc(O)cc2)c2ccc(O)cc2)cc1 | 98% |
